Test results taken from PubChem BioAssay (NCATS).
“And” between values parts separate entries of the source, which are not always exact repeats. Equal values may be shown once. Inconclusive results are not listed. A call without a number means that no potency is given here. The source made the active and inactive calls. Calls come from the whole dose curve; as a rule, active = well fitted cell-killing curve with a large enough effect; inconclusive = small, poorly fitted or top-dose-only effect, or effect the other way; inactive = no such curve, though single readings can be large or run the other way.

experiment: qHTS of pediatric cancer cell lines to identify multiple opportunities for drug repurposing: Confirmatory screen for RD cells (AID 1347124); details: RD rhabdomyosarcoma cell viability; series mostly up to 45.9 µM;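 note: cells exposed to compound for 48 h before viability readout; nearly all actives have a fitted effect of over 65% in size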
From the text: Drug repurposing or repositioning has been offered as a strategy for drug development in oncology programs. This approach has special potential for childhood cancers and other rare or orphan diseases, where the expected return on new drug development has been a disincentive to pharmaceuticals.
In this project we exploit the poly-pharmacology of drugs to discover new indications via phenotypic screening of a panel of 19 well-characterized cell lines derived from solid tumors seen in children and adolescents. The goal is to identify approved drugs with previously unrecognized anticancer properties that has the potential to reveal new mechanisms and biological processes involved in carcinogenesis or drug resistance. We employed a titration-based paradigm (quantitative high-throughput screening or qHTS), where all compounds were tested at multiple concentrations for their effect on cell viability. Concentration-response curves (CRCs) were derived directly from the primary screen, and both potency and efficacy values were used to identify compounds with robust bioactivity profiles. We screened the NIH Chemical Genomics Center (NCGC) Pharmaceutical Collection (NPC) and Mechanism Interrogation Plate (MIPE) small molecule collections of approved and investigational compounds against these cell lines; and measured metabolically active cells after 48 hours of compound treatment as a proxy for cell viability.
Assay Submitter: Nathalia J. Martinez, National Center for Advancing Translational Sciences, National Institutes of Health, Rockville, MD, USA; email: natalia.martinez@nih.gov
[1] Shen, M et al. Quantitative high-throughput phenotypic screening of pediatric cancer cell lines identifies multiple opportunities for drug repurposing. Oncotarget 2017 Dec 19;9(4):4758-4772. PMID 29435139.
The cells were obtained from University of North Carolina (UNC), Pediatric Preclinical Testing Program (PPT), and Coriell Institute (CI).
qHTS cell viability assay:
Cells were assayed in growth media at a density of 500-1,000 cells/well. Five microliters of cells were dispensed into 1,536-well, white, solid-bottom, TC-treated plates (Greiner Bio One) using a multidrop dispenser and incubated at 37 degrees C, 5% CO2, under a humidified atmosphere for 5 hours. Twenty-three nanoliters of compounds and controls (neutral control DMSO or positive control bortezomib at final concentration of 2.3 µM) were subsequently transferred by Kalypsys pintool. For primary screens, the MIPE collection was tested at 11-point dilutions (final concentrations range from 0.78 nM to 46 µM) and the NPC collection at 8-point dilutions (final concentrations range from 0.59 nM to 46 µM). Compounds tested in follow-up screens were assayed at 11-point dilutions. Cells were incubated for 48 hours, followed by addition of 3 µL of CellTiter-Glo (Promega). After a 15 min incubation at room temperature, samples were analyzed for luminescence intensity using a ViewLux High-throughput CCD imager equipped with clear filters.
Potency is the fitted concentration of half-maximal effect.

| SMILES | Potency |
| --- | --- |
| CN(C)c1ccc2nc3ccc(=[N+](C)C)cc-3sc2c1 | 14.7 µM (active) |
| CCOc1cc(CC(=O)N[C@@H](CC(C)C)c2ccccc2N2CCCCC2)ccc1C(=O)O | inactive |
| CS(=O)(=O)OCCCCOS(C)(=O)=O | inactive |
| Cc1ccc(NC(=O)c2ccc(CN3CCN(C)CC3)cc2)cc1Nc1nccc(-c2cccnc2)n1 | inactive |
| CCN(CCO)CCCC(C)Nc1ccnc2cc(Cl)ccc12 (stereo not drawn) | inactive |
| CCCCc1ccc2nc(NC(=O)OC)[nH]c2c1 | 0.369 µM (active) |
| CCc1nc(N)nc(N)c1-c1ccc(Cl)cc1 | 9.27 µM (active) |
| Cc1c(C(=O)NN2CCCCC2)nn(-c2ccc(Cl)cc2Cl)c1-c1ccc(Cl)cc1 | inactive |
| O=C(NCC1CCCCN1)c1cc(OCC(F)(F)F)ccc1OCC(F)(F)F (stereo not drawn) | inactive |
| COc1cc(C(C)=O)ccc1OCCCN1CCC(c2noc3cc(F)ccc23)CC1 | inactive |
| Cc1nc(Nc2ncc(C(=O)Nc3c(C)cccc3Cl)s2)cc(N2CCN(CCO)CC2)n1 | inactive |
| CC1(C)C(=O)N(CCN2CCC(C(=O)c3ccc(F)cc3)CC2)c2ccccc21 | inactive |
| c1cnc2cc3c(cc2n1)C1CNCC3C1 | inactive |
| C=C(c1ccc(C(=O)O)cc1)c1cc2c(cc1C)C(C)(C)CCC2(C)C | inactive |
| Cc1ccc(Nc2nccc(N(C)c3ccc4c(C)n(C)nc4c3)n2)cc1S(N)(=O)=O | inactive |
| CCN(CC)C(=S)SSC(=S)N(CC)CC | 4.65 µM (active) |
| CCN(CC)CCOc1ccc(Nc2ncc3cc(-c4c(Cl)cccc4Cl)c(=O)n(C)c3n2)cc1 | 2.33 µM (active) |
| CC(C)C[C@H](NC(=O)[C@H](Cc1ccccc1)NC(=O)c1cnccn1)B(O)O | 0.0414 µM (active) |
| O=C1c2c(O)cc(O)cc2OC(c2ccc(O)c(O)c2)C1O (stereo not drawn) | inactive |
| Nc1nc(OCc2ccccc2)c2[nH]cnc2n1 | inactive |
| Nc1ccn([C@@H]2O[C@H](CO)[C@@H](O)C2O)c(=O)n1 (stereo partly drawn) | inactive |
| O=C(CCc1ccc(O)cc1)c1c(O)cc(O)cc1O | inactive |
| CC[C@]1(O)C[C@H]2CN(CCc3c([nH]c4ccccc34)[C@@](C(=O)OC)(c3cc4c(cc3OC)N(C=O)[C@H]3[C@@](O)(C(=O)OC)[C@H](OC(C)=O)[C@]5(CC)C=CCN6CC[C@]43[C@@H]65)C2)C1 | 52.2 nM (active) and 147 nM (active) |
| Oc1ccc(-c2nc(-c3ccc(F)cc3)c(-c3ccncc3)[nH]2)cc1 | inactive |
| C[C@]12CCC(=O)C=C1CC[C@@H]1[C@H]2[C@@H](O)C[C@@]2(C)[C@H]1CC[C@]2(O)C(=O)CO | inactive |
| Nc1ncn([C@H]2C[C@H](O)[C@@H](CO)O2)c(=O)n1 | inactive |
| CCCOc1ccc2nc(NC(=O)OC)[nH]c2c1 | 1.65 µM (active) |
| CN(C)c1ccc(O)c2c1C[C@H]1C[C@H]3[C@H](N(C)C)C(=O)C(C(N)=O)=C(O)[C@@]3(O)C(=O)C1=C2O | inactive |
